The values below come from PubChem BioAssay (NCI).

SMILES strings stand for the structures. About 83,000 compounds went through this panel and 20% of them were active in at least one assay; those are over-represented in the sample as a whole.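 Cells were grown in 96-well plates and exposed to the test compound at a single concentration for 48 hours; results are reported as percent growth, with values below 10 considered active.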 Unmarked numbers belong to inactive results. The source made the active and inactive calls.

For the experiment, the system named is HCT-116 colon. Briefly: NCI-60 one-dose screen, 48 h (100 = growth as untreated, 0 = no growth, -100 = all killed). The following applies: 10 µM unless noted. The procedure:
Growth inhibition of the HCT-116 human tumor cell line is measured as a screen for anti-cancer activity. Cells are grown in 96 well plates and exposed to the test compound for 48 hours. Compounds are tested at a single concentration, which is 10^-5 M for most compounds. The reported endpoint is percent growth (GI% or GIPRCNT), where numbers from 0 - 100% represent growth inhibition, and numbers from -100% - 0 represent cell death. For example, a value of 40 represents 60% growth inhibition. A value of 0 means no net growth occurred over the course of the experiment. A value of -40 indicates 40% of cells at the beginning of the experiment died by the end of the experiment. A value of -100 means all cells are dead at the end of the experiment.
NCI-60 Human Tumor Cell Lines Screen was performed using the standard one-dose NCI protocol, which is described in more detail at https://dtp.cancer.gov/discovery_development/nci-60/default.htm.
Compounds with GIPRCNT values below 10 were considered active. Activity score was based on GIPRCNT using the following formula: […]
Score is 0 for GIPRCNT values of 100 or above, 50 for GIPRCNT values of 0, and 100 for GIPRCNT values of -100.
For `COc1cc2cc(Oc3cccc(NC(=O)Nc4cc(C(F)(F)F)cc(C(F)(F)F)c4)c3)c(C)nc2cc1OC`, the growth was 3.73% (active). Turning to `O=C(CNCCN1CCOCC1)N1c2cccc3cccc(c23)N(C(=O)CNCCN2CCOCC2)C1c1cn(-c2ccccc2)nc1-c1cccc([N+](=O)[O-])c1`, the growth is 50.7%.

Regarding `O=C(/C=C/c1ccc(F)cc1)c1ccc(NC(=O)N2CCN(c3cc4c(cc3F)c(=O)c(C(=O)O)cn4C3CC3)CC2)cc1`, the growth was 57.1%. With `COc1ccc2[nH]c(=O)c(CN3CCN(c4nccc(-c5ccc(Cl)cc5)n4)CC3)cc2c1` the figure was 86.4%; with `Cc1ccc(/C=N/NC(=O)CSc2nc3ccccc3c(=O)n2Cc2ccc(S(N)(=O)=O)cc2)cc1`, 97.8%. For `COc1cc2cc(CN3CCN(c4nccc(-c5ccc6ccccc6c5)n4)CC3)c(=O)[nH]c2cc1OC`, the growth was -25.4% (active). With `CC(=O)[C@@H]1CC[C@]2(CO)CC[C@]3(C)[C@H](CC[C@@H]4[C@@]5(C)CCCNC(C)(C)[C@@H]5CC[C@]43C)[C@@H]12` the figure was 94.3%.

For the compound `O=[N+]([O-])c1ccc(N=Nc2cc(S(=O)(=O)O)c3cccc(S(=O)(=O)O)c3c2O)cc1`, the growth was 97.7%.

Turning to `O=C(CCN1CCCC1)Nc1ccc2c(NCCCc3ccccc3)c3ccccc3nc2c1`, the growth was -63.5% (active). With `COc1ccc2[nH]c(O)c(/C=c3/cc4c(c(-c5ccc(F)cc5)n3)=Nc3ccccc3-4)c2c1` the figure was 27.9%; with `CCOC(=O)/C(C#N)=C1/NNC(=Nc2cccnc2)S1`, 91.9%; with `CCSCC1CC(O)(c2ccccc2)CC(c2ccc(F)cc2)O1` (stereo not given), 1.4% (active). With `COc1cccc(/C=N/NC(=O)c2cnn3c2NC(c2ccccc2)C3)c1Oc1ccccc1` (stereo not given), the growth is 55.6%.

On to `COc1cccc(-c2ccc3c(c2)NC(=O)/C3=C\c2ccc[nH]2)c1`, for which the growth is 23.5%. With `COc1ccc(C(=O)NNc2nc(Cl)nc(N3CCN(C(c4ccccc4)c4ccccc4)CC3)n2)cc1` the figure was 9% (active); with `COc1cc(NC(C)CCCNC(=O)CCC(=O)NCCCNCCCCCCCCCCNCCCNC(=O)CCC(=O)NCCCC(C)Nc2cc(OC)cc3cccnc23)c2ncccc2c1` (stereo not given), 69.4% [8 µM]; with `N#C/C(=C\c1ccc([N+](=O)[O-])s1)c1nc2cc(Br)ccc2s1`, -66.4% (active). Consider `CC(Sc1nc2ccccc2c(=O)n1CCc1ccc(S(N)(=O)=O)cc1)C(=O)Nc1ccc(Cl)cc1` (stereo not given), for which the growth is 79.9%. `O=C(CSc1nc2sc3c(c2c(=O)n1-c1ccc(Cl)cc1)CCCC3)Nc1nc(-c2cccc(Br)c2)cs1`: the growth is 81.6%.

On to `O=C(Nc1ccccc1)Nc1ccc2cc3ccc(NC(=O)Nc4ccccc4)cc3nc2c1`, for which the growth was -57.1% (active).

As for `COc1cc2nc(-c3ccc(C(F)(F)F)cc3)cc(OCCCN3CCCC3)c2cc1OC`, the growth is 23.6%. For `O=C1c2ccc3c4c(ccc(c24)C(=O)N1CCCNCc1ccccc1)C(=O)N(CCCNCc1ccccc1)C3=O`, the growth was -44.9% (active). For `COc1ccc(C(=O)/C=C/c2cc3ccccc3n3nnnc23)cc1`, the growth is 106%. With `O=C(Nc1ccc(F)cc1)Nc1ccc(NC(=O)c2cc(Cl)nc3ccccc23)cc1` the figure was 56.9%; with `CCCC/C=N/NC(=S)NCc1ccccc1`, 90.9%.

Consider `Cc1ccc(-n2c3c(c(-c4ccccc4)c2-c2ccccc2)C2=NCCN2C=N3)cc1`, for which the growth was 76.5%. With `Cc1ccc(-n2cc(-c3ccccc3)c3c2N=NN2CCN=C32)cc1` the figure was 95.8%; with `C=C1C(=O)O[C@H]2[C@H]1CC/C(COC(=O)NCCc1c[nH]c3ccc(OC)cc13)=C\CC[C@@]1(C)O[C@@H]21`, -82.5% (active); with `CC(=O)[C@H]1CCC/C=C/[C@@H]2C[C@H](O)C[C@H]2[C@H](O)/C=C/C(=O)O1`, -45.1% (active). Consider `CNCCn1c(=O)c2cc(OC)c(OC)cc2c2ccc3cc4c(cc3c21)OCO4`, for which the growth is 2.87% (active). Turning to `N#CC(C(=O)/C(=N/NC(=O)c1ccccc1O)C(C#N)c1ccccc1)c1ccccc1` (stereo not given), the growth is 14.7%. With `CCN(CC)CCOc1ccc(NC(=O)C(C(C)C)N2C(=O)/C(=C/c3ccc(Br)cc3)SC2=S)cc1` (stereo not given) the figure was -24.8% (active); with `COc1cccc(-c2nc3occn3c2-c2ccnc(NCCNS(=O)(=O)c3ccc(C(F)(F)F)cc3)n2)c1`, 92.9%. With `CCOc1ccc(Nc2nc(-c3ccc4c(c3)NC(=O)CO4)cs2)cc1` the figure was 40.7%.

In the case of `O=C1OC(Cc2ccccc2)C1c1ccccc1` (stereo not given), the growth is 90.8%.

In the case of `COc1cc2c(=O)n(CCN)c3c4cc5c(cc4ccc3c2cc1OC)OCO5`, the growth was -70.9% (active).

On to `CCNC(=O)Oc1ccc(/C(=C(\C)c2ccccc2)c2ccc(OCCCN(C)C)cc2)cc1`, for which the growth is 48.8%.

As to `CN1CCN(C(=O)[C@]23CCC(C)(C)C[C@H]2C2=CC[C@@H]4[C@@]5(C)C/C(=C/c6cccnc6)C(=O)C(C)(C)[C@@H]5CC[C@@]4(C)[C@]2(C)CC3)CC1`, the growth was 20%. Turning to `COc1cc(-c2n/c(=C\c3c(O)[nH]c4ccc(Cl)cc34)cc3c2=Nc2ccccc2-3)ccc1F`, the growth was -45.8% (active).

Take `NC(=S)N1N=C(c2ccccc2)CC1c1cn(-c2ccccc2)nc1-c1ccc(OCc2ccccc2)cc1` (stereo not given): the growth is 88.5%.
